# Values without a mark were called inactive. A call without a number means that no potency is given here. The source made the active and inactive calls. Calls follow the shape of the full dose curve.
# Assay: G protein-coupled receptor (GPCR) small molecule agonists, calcium flux assay: HEK293 wild type cell line counter screen (AID 1920065)
# Conditions: HEK293 WT calcium flux, fluorescence, agonist mode; series mostly up to 57.6 µM
# From the text: U.S. Tox21 Program National Center for Advancing Translational Sciences [NCATS] Division of Preclinical Innovation [DPI] U.S. Environmental Protection Agency [EPA] National Institutes of Environmental Health Sciences [NIEHS] National Toxicology Program [NTP] U.S. Food and Drug Administration [FDA] Assay overview: The increased intracellular calcium release that occurred upon G protein-coupled receptor (GPCR) activation led to the frequent use of calcium flux assays to detect GPCR activation. For the purpose of studying and screening compounds that may activate GPCR, receptor-overexpressing models were typically generated using Hek293 wild-type (WT) cells. In order to eliminate the compounds that may have induced calcium release for non-specific activation, a counter-assay utilizing calcium flux on Hek293 WT cells was performed. The data were formulated in order to serve as a control for any calcium flux detection utilizing Hek293 cells with either GPCR overexpression or gene modification. The procurement of Hek293 WT cells from ATCC. Fluorescence intensity can be utilized to determine the activation of the compound in a calcium flux assay. As a counter control, this cell line was utilized to screen the Tox21 10K compound library.
# Assay Protocol Summary: Hek293 cells were dispensed at 1500cells/4uL/well in 1536-well black wall/clear bottom plates using a multidrop dispenser. After the assay plates were incubated at a 37 C/5% CO2 incubator for 18 hours, 4 uL of Calcium Dye Solution was added to each well. The plates were incubated at 37 C for 1 hour. For agonist mode, 23 nL of compounds dissolved in DMSO, positive control (ATP) or DMSO only was transferred to the assay plate by a pin tool station. The fluorescence intensity in the plates was measured using FDSS 7000EX kinetic plate reader with a filter set of Ex/Em=480/540 for 3 min at 1 sec intervals. Each test compound was measured at 15 concentrations and in triplicates.
# Potency is read from the fitted curve at half-maximal effect.
Compound,Potency,activation
COC(=O)N(OC)c1ccccc1COc1ccn(-c2ccc(Cl)cc2)n1,inactive,
CC(C)(C#N)C(C)(C)C#N,inactive,
COC(=O)c1cc(Oc2ccc(Cl)cc2Cl)ccc1[N+](=O)[O-],inactive,
C=CC(=O)[O][Sn]([CH2]CCC)([CH2]CCC)[CH2]CCC,38.9 µM (active),
Cc1ccc2nc3sc(=O)sc3nc2c1,,-0.174% [at 11.8 µM]
CCCN(CCC)c1c([N+](=O)[O-])cc(S(N)(=O)=O)cc1[N+](=O)[O-],inactive,
CN1C(=O)COc2c(C(=O)NC3CN4CCC3CC4)cc(Cl)cc21 (stereo not given),inactive,
NC1=NC(=O)C(c2ccccc2)O1 (stereo not given),inactive,
CC1(C)CC/C(=C/c2ccc(Cl)cc2)C1(O)Cn1cncn1 (stereo not given),inactive,
CCCCOP(=O)(O)OCCCC,inactive,
CCOC(=O)C(Cl)C(C)=O (stereo not given),inactive,
Cc1cc(=O)[nH]o1,inactive,
Cc1cccc(C)c1NC1=NCCCS1,inactive,
BrC(Br)C(Br)(Br)Br,inactive,
CON(C)C(=O)Nc1ccc(Br)c(Cl)c1,inactive,
C[C@]12CC[C@@H]3c4ccc(OC(=O)N(CCCl)CCCl)cc4CC[C@H]3[C@@H]1CC[C@@H]2O,inactive,
CC[N+]1(C)CCCC(OC(=O)C(O)(c2ccccc2)c2ccccc2)C1 (stereo not given),inactive,
COP(N)(=S)OC,inactive,
CCOC(=O)C(Cl)Cc1cc(-n2nc(C)n(C(F)F)c2=O)c(F)cc1Cl (stereo not given),inactive,
O=C1OC(CCN2CCCCC2)OC1(c1ccccc1)c1ccccc1 (stereo not given),inactive,

Compound,Potency,activation
CN,inactive,
CN(C)C(=O)Oc1cc(OC(=O)N(C)C)cc(C(O)CNC(C)(C)C)c1 (stereo not given),inactive,
O=C(Cc1ccccc1)OCc1ccccc1,inactive,
CC(c1ccccc1)(c1ccc(O)cc1)c1ccc(O)cc1,inactive,
c1cc[c]([Sb]([c]2ccccc2)[c]2ccccc2)cc1,inactive,
Nc1ccc([N+](=O)[O-])cc1Cl,inactive,
CNC(=O)Oc1ccccc1C(C)C,inactive,
CC(=O)[O-].CC(=O)[O-].O.O.[Cd+2],inactive,
CCc1ccccc1N,inactive,
Nc1cc(Cl)ccc1O,inactive,
CCCCC(CC)COC(=O)OOC(C)(C)C (stereo not given),inactive,
CC(=O)O[C@H]1CC[C@@]2(C)C(=CC[C@@H]3[C@@H]2CC[C@]2(C)C(=O)CC[C@@H]32)C1,inactive,
CCCCCCCCP(=O)(O)O,inactive,
Clc1ccccc1N1CCNCC1,inactive,
CO/C=C(/C(=O)OC)c1ccccc1COc1cccc(C(F)(F)F)n1,inactive,
OC(Cn1cncn1)(c1ccc(F)cc1)c1ccccc1F (stereo not given),inactive,
CCn1cc[n+](C)c1 (tested in a mixture with another compound),inactive,
Cc1ccccc1C(=O)Nc1cccc(OC(C)C)c1,inactive,
[CH3][Hg][Cl],inactive,
CC[C@]1(O)CC[C@H]2[C@@H]3CCC4=CCCC[C@@H]4[C@H]3CC[C@@]21C,inactive,

# Source: PubChem BioAssay (Tox21)
